Source: PubChem BioAssay (National Center for Advancing Translational Sciences (NCATS))
Sm TGR block: blocks Schistosoma mansoni thioredoxin glutathione reductase; Q962Y6; purified TGR, DTNB reduction, TNB absorbance 405 nm; Potency, µM (highest dose often 114 µM), for inactives: at the highest dose activity change, negative = inhibition, actives largely listed as inhibitors; 360,000 tested, 3% active; AID 485364; further: potency means the concentration at half of the fitted maximal effect; on the % scale 0 is the no-effect control and ±100 the full control effect; nearly all actives have a fitted effect of over 60% in size
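TGR 20 nM + NADPH 100 uM (dispensed conc.), cpd preinc 15 min RT; start with NADPH (500 uM addition) then DTNB (15 mM addition). Kinetic TNB absorbance, 405 nm filter. Four-parameter Hill fit across titration.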
Pf growth 48h: P. falciparum growth inhibition at 48 hours (one generation). P. falciparum luciferase growth in erythrocytes, 48 h. Potency, µM (series often up to 28.7 µM), without a hit: at the highest dose activity change, negative = inhibition, actives largely listed as inhibitors. 310,000 tested, 5.9% active. AID 504832; further: potency means the concentration at half of the fitted maximal effect; on the % scale 0 is the no-effect control and ±100 the full control effect
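Here the parasites carry a stable luciferase gene and grow inside erythrocytes in Albumax-based RPMI medium with compound for one erythrocytic cycle. Activity is scored as loss of luminescent signal.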
HCMV antiviral: blocks human cytomegalovirus replication. HFF cells, HCMV-luciferase reporter, 72 h; hits give low values. activity change, negative = inhibition, % at 57.5 µM. 410,000 tested, 4.5% active; in the data active means activity change below about -60%; inconclusive means no clear call, values can overlap the other calls; inactive means above about -39%; further: on the % scale 0 is the no-effect control and ±100 the full control effect
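Luciferase read-out from HCMV-luciferase-infected HFFs (MOI 1 PFU/cell) 72 h post infection at 37C; compounds added after 16 h cell attachment; activity normalized between buffer-only basal and Salinomycin (10uM) inhibitor controls.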
SARS PLP yeast: SARS-CoV PLP inhibition in yeast | Potency, µM (doses to about 32.9 µM), without a hit: top-dose activity, positive = growth rescue, usual class: activators | S. cerevisiae expressing SARS-CoV PLpro, growth rescue | 330,000 tested, 0.19% active | AID 485353; calls by dose curve; further: potency means the concentration at half of the fitted maximal effect; 0% is about no effect; nearly all actives have a fitted effect of over 55% in size
HCV inh: inhibitors of hepatitis C virus infection; Huh7.5.1 HCVcc-Cre infection, luciferase reporter, 44 h; Potency, µM (highest dose often 41.8 µM), for inactives: top-dose activity change, negative = inhibition, hits mostly inhibitors; 340,000 tested, 3.4% active; AID 651820; further: potency means the concentration at half of the fitted maximal effect; on the % scale 0 is the no-effect control and ±100 the full control effect
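Compounds are dispensed onto cells plated 4 h earlier at 1,000 per well, with HCVcc-Cre virus (about 0.5 moi) added next. Following 44 h of culture, luminescent signal is measured for 15 sec after 15 min with substrate at room temperature.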
Pf growth 96h: P. falciparum growth inhibition at 96 hour, primary screen for plastid delayed-death inhibitors; Potency, µM (titrated, usually from 28.7 µM), for the others: at the highest dose activity change, negative = inhibition, usual class: inhibitors; P. falciparum luciferase reporter growth, 96 h; AID 504834; 320,000 tested, 6.9% active; further: potency means the concentration at half of the fitted maximal effect; on the % scale 0 is the no-effect control and ±100 the full control effect
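Infected RBCs, 2% Hct / 0.05% parasitemia final; luciferase-reporter P. falciparum; cpd 96 h, 37 C, 5% CO2; luciferase detection reagent; luminescence.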
Starred values were filed as active, the others as inactive; ? = inconclusive; nt = not tested or not shown; + = active, no number; [ ] = another dose, or the depositor's remark. Compounds with a hit are over-represented: about 15% of the library has one in this group of screens. Unless noted, the call rests on the fitted dose curve; in most records, active means well fitted curve in the direction sought with a large enough effect; inconclusive means small, poorly fitted or top-dose-only effect, or another doubt; inactive means no such curve, though single readings can be large; an effect the other way counts as inactive or inconclusive.

SMILES	Sm TGR block	Pf growth 48h	HCMV antiviral	SARS PLP yeast	HCV inh	Pf growth 96h
Cc1cc(-c2ccccc2)nc(Nc2nc3c(C)cccc3c(=O)[nH]2)n1	nt	nt	0	nt	?	nt
O=C(OCC(=O)N1CCc2ccccc21)C1=COCCO1	22µM*	65%	-33	-3%	10%	?
Cn1c(-c2ccc(Br)o2)nc2ccccc21	18µM*	178%	90	-6%	-14%	244%
Cc1ccc(NC(=O)CSCC(=O)NCCc2ccccc2)c(C)c1	-13%	3%	-9	5%	11%	?
O=C(Nc1cccc(S(=O)(=O)C(F)F)c1)c1ccc(S(=O)(=O)N2CCCC2)cc1	17%	-21%	?	-2%	5µM*	-12%
COC(=O)c1ccc(CN(Cc2ccc(OC)c(OC)c2)S(=O)(=O)c2ccc(F)c(C(=O)Nc3cc(C)ccc3C)c2)cc1	-1%	nt	-26	nt	nt	nt
CCCCc1ccc(Nc2nc(CCC)cc(=O)[nH]2)cc1	-8%	10µM*	-10	-9%	-20%	nt
Cn1nnnc1SCCNCc1ccccc1OCc1ccc(Cl)cc1Cl	9%	nt	-39	nt	nt	nt
COc1ccc(CNc2nc3ccccc3n2C(C)C)c(O)c1	-9%	12µM*	-20	-1%	?	?
COc1cc(C2C3=C(CCCC3=O)Nc3c2c(C)nn3-c2cccc(C)c2)cc(OC)c1O (stereo unspecified)	40µM*	?	6	-1%	-8%	?
Cc1nc(C2CC(=O)OC23CCCCC3)cs1 (stereo unspecified)	1%	-2%	-8	2%	20%	10%
Cc1ccc(S(=O)(=O)NCC2(c3ccccc3)CCN(C)CC2)cc1	0%	-8%	75	2%	10%	?
CCN(CC)S(=O)(=O)c1ccc(Cl)c(NC(=O)COc2ccc(OC)cc2)c1	0%	0%	-8	-2%	-12%	13%
CCNC(=S)NC1CC2CCCC(C1)N2CCc1ccccc1 (stereo unspecified)	5%	?	35	1%	?	8.3µM*
COc1ccc(C2=NN(CC(=O)NCCc3ccccc3)C(=O)CC2)cc1	-8%	nt	75	nt	nt	nt
CC(Oc1ccc(Br)cc1)C(=O)NCCCN1CCCC1=O (stereo unspecified)	nt	nt	-15	2%	11%	nt
COC(=O)c1scc(C)c1S(=O)(=O)Nc1ccc(C)cc1	9%	?	9	-2%	0%	12µM*
O=C(CNC(=O)c1ccc(Br)cc1)c1ccc(Br)cc1	8%	26%	-9	0%	6%	?
CCC(=O)NC(/C=C/c1ccccc1)c1cc([N+](=O)[O-])c2cccnc2c1O (stereo unspecified)	-19%	9%	27	2.2µM*	0%	-5%
Cn1nccc1C(=O)Nc1sc2c(c1C#N)CCCC2	-6%	25%	61	-4%	-9%	24%
Cc1ccc(-c2nc(N(C)C3CCN(C)CC3)c3ccccc3n2)cc1	3%	nt	44	-6%	?	6.6µM*
COc1ccc(Nc2nc(C)nc3c2nnn3Cc2ccccc2)cc1OC	-7%	?	24	6%	?	12%
CCc1cccc(C)c1NC(=S)N(CCOC)C(C)c1ccco1 (stereo unspecified)	10%	?	-66*	4%	-13%	10%
CCc1ccc(NC(=O)CC2C(=O)N(c3cccc(C)c3)C(=O)N2Cc2cccc(OC)c2)cc1 (stereo unspecified)	0%	nt	-24	nt	nt	nt
O=C(c1ccc(-c2ccccc2)cc1)C1CCCN(Cc2ccncc2)C1 (stereo unspecified)	15%	-15%	?	-2%	?	17%
SMILES	Sm TGR block	Pf growth 48h	HCMV antiviral	SARS PLP yeast	HCV inh	Pf growth 96h
CCN(CC)S(=O)(=O)c1cc(-c2onc(C)c2C)ccc1OC	3%	nt	-6	nt	nt	nt
Cc1cc(-n2cnnn2)cc(C)c1S(=O)(=O)NCCOc1ccccc1	-3%	-9%	-39	3%	10%	-13%
CCOC(=O)CN1C(=O)C2Cc3ccccc3CN2C1=S (stereo unspecified)	9%	?	-33	-3%	3%	-14%
O=C(CSc1nnc(-c2ccncc2)n1Cc1ccco1)Nc1ccccc1Cl	-22%	-14%	2	0%	-14%	184%
c1ccc(Nc2nc3ccccc3n3nnnc23)cc1	-7%	?	51	-1%	-9%	-61%
Cc1c(/C=N/NC(=O)CNc2ccccc2)c2ccccn2c1C(=O)c1ccncc1	0%	?	2	8%	-20%	?
c1ccc(Cn2nnc3c(N4CCc5ccccc5C4)ncnc32)cc1	-17%	?	-6	-14%	-24%	47%
COc1ccc(S(=O)(=O)N(Cc2nc(-c3ccc(Cl)cc3)no2)C2CCCCC2)cc1	-2%	nt	-23	nt	nt	nt
O=C(Nc1ccn(Cc2c(F)c(F)cc(F)c2F)n1)c1ccc(COc2ccccc2Cl)cc1	0%	?	-71*	2%	13µM*	0.23µM*
Cc1ccc(Nc2c(-c3ccc(N4CCOCC4)cc3)nc3cccc(C)n23)cc1	4%	nt	-11	nt	nt	nt
COC(=O)[C@@H]1C[C@@H]2CC[C@@H](O)C[C@@H]2N1Cc1ccccc1OS(=O)(=O)c1ccc(C)cc1	28µM*	10µM*	-24	-2%	-1%	?
Cc1ccc(/C=C2\CCCC3=C2NC(=S)NC3c2ccc(C)cc2)cc1 (stereo unspecified)	?	-8%	?	11%	-27%	?
CCOC(=O)/C=C/C(=O)OCC(=O)Nc1ccc(OC)c(Cl)c1	18µM*	9%	23	-26%	-2%	0%
O=C(/C=C/N1CCOCC1)c1ccc(-c2ccccc2)cc1	?	53%	nt	-16%	-6%	nt
COc1ccc(C)cc1-n1nnnc1SCc1nc(N)nc(N(C)C)n1	nt	nt	-22	nt	nt	nt
CC(=O)c1ccc(S(=O)(=O)NCc2ccc(C(=O)NCC(c3ccccc3)N(C)C)cc2)cc1 (stereo unspecified)	14µM*	13µM*	82	-4%	?	?
CC1Cc2cc(S(=O)(=O)N3CCN(c4ccc(Cl)cc4)CC3)ccc2N1C(=O)C1CC1 (stereo unspecified)	-5%	?	-26	31%	6.3µM*	15µM*
COc1cc(C(=O)OCC(C)=O)ccc1OCc1c(C)noc1C	-9%	-3%	-29	0%	?	16%
Cc1ccc(N2C(=O)[C@@H]3[C@H](C2=O)[C@H]2C=CC=NN2[C@@H]3C(=O)Nc2ccccc2)cc1	?	?	125	0%	-5%	?
CCCCN(C)C(=O)c1cccc(OC2CCN(CC(C)(C)C)CC2)c1	-4%	?	13	5%	-5%	13µM*
CO[C@H]1C=CO[C@@]2(C)Oc3c(C)c(O)c4c(O)c(c(C=NN5CCN(C)CC5)c(O)c4c3C2=O)NC(=O)C(C)=CC=C[C@H](C)[C@H](O)[C@@H](C)[C@@H](O)[C@@H](C)[C@H](OC(C)=O)[C@@H]1C	-18%	1.2µM*	-19	-1%	1%[8.37 µM]	1.2µM*
Cc1c(C(=O)Nc2ccc3c(c2)OCCO3)sc2ncnc(N3CCCCC3C)c12 (stereo unspecified)	4%	?	?	-12%	11µM*	0%
